Source: PubChem BioAssay (NCATS)
Results filed as inconclusive are left out. Where a call stands in place of a potency, no number is given. Unmarked numbers belong to inactive results. The source made the active and inactive calls. The call rests on the fitted dose curve; in most records, active means well fitted cell-killing curve with a large enough effect; inconclusive means small, poorly fitted or top-dose-only effect, or effect the other way; inactive means no such curve, though single readings can be large or run the other way.

Experiments:
[1] = Viability qHTS for spleen associated tyrosine kinase inhibitor (SYKi) naive MV4-11 cells (AID 1963823); further: nearly all actives have a fitted effect of over 40% in size
Method in brief: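 CellTiter-Glo luminescence, 10 min room-temperature incubation, gave viability. Cells: naive MV4-11 (500/well), treated 72 hr at 37 C, 5% CO2.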

[2] = Viability qHTS for spleen associated tyrosine kinase inhibitor (SYKi) drug resistant MV4-11 cells (AID 1963824); further: nearly all actives have a fitted effect of over 35% in size
Method in brief: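 SYK-inhibitor-resistant MV4-11 AML cells were seeded at 500 per well onto compound and cultured 72 hours (37 °C, 5% CO2). CellTiter-Glo was then added, and after 10 min at room temperature, luminescence gave viability.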
Potency means the concentration at half of the fitted maximal effect.

## NC(=O)NCCCC(NC(=O)Cc1ccccc1)C(=O)O (centres undefined)
[1]
  Potency: inactive
[2]
  Potency: inactive

## C=CC(C)(O)CC/C=C(\C)C(=O)OCC1OC(OC2CCC3(C)C(CCC4(C)C3CC=C3C5CC(C)(C)C(O)CC5(C(=O)O)CCC34C)C2(C)C)C(O)C(OC2OC(CO)C(O)C(OC3OC(CO)C(O)C(OC4OC(COC5OC(CO)C(O)C(O)C5O)C(O)C(O)C4O)C3O)C2O)C1O (centres undefined)
[1]
  viability (% of control): 99.5% [at 9.25 µM]
[2]
  viability, % of control: 108% [at 9.25 µM]

## NC(=O)[C@H](O[C@@H]1O[C@H](CO)[C@@H](O)[C@H](O)[C@H]1O)c1ccccc1
[1]
  Potency: inactive
[2]
  Potency: inactive

## Nc1nc2c(nc(Sc3ccc(Cl)cc3)n2[C@@H]2O[C@@H]3COP(=O)(O)O[C@H]3[C@H]2O)c(=O)[nH]1
[1]
  Potency: inactive
[2]
  Potency: inactive

## C=C1C(=O)O[C@H]2CC(=C)[C@H]3CC[C@@](C)(O)[C@@H]3CC12 (some centres undefined)
[1]
  Potency: 6.51 µM (active)
[2]
  Potency: 4.11 µM (active)

## Oc1cccc(Nc2ncnc3sc4c(c23)CCCC4)c1
[1]
  Potency: 4.11 µM (active)
[2]
  Potency: 5.8 µM (active)

## CS(=O)(=O)c1ccc([C@@H](C[C@H]2CCC(=O)C2)C(=O)Nc2cnccn2)cc1Cl
[1]
  Potency: 15.8 µM (active)
[2]
  Potency: 15.8 µM (active)

## CC(C)O[C@@H]1O[C@H](CO)[C@@H](O)[C@H](O)[C@H]1O
[1]
  Potency: inactive
[2]
  Potency: inactive

## CC1=CC(=O)CC(C)(C)C1CCC(C)OC1OC(COC(=O)c2cc(O)c(O)c(O)c2)C(O)C(O)C1O (centres undefined)
[1]
  Potency: inactive
[2]
  Potency: inactive

## C[C@H](N)C(=O)N[C@@H](Cc1ccc(O)cc1)C(=O)N1CCC[C@H]1C(=O)NCC(=O)N[C@@H](CCCCN)C(=O)N[C@@H](Cc1ccccc1)C(N)=O
[1]
  viability (% of control): 94.9% [at 9.25 µM]
[2]
  viability, % of control: 89.8% [at 9.25 µM]

## CCCCc1nc(Cl)c(CO)n1Cc1ccc(-c2ccccc2-c2nnn[nH]2)cc1
[1]
  Potency: inactive
[2]
  Potency: inactive

## O=C(N/N=C/c1ccccc1O)c1ccncc1
[1]
  Potency: 0.944 µM (active)
[2]
  Potency: 0.75 µM (active)

## OC[C@H]1O[C@@H](OC/C=C/c2ccc(O)cc2)[C@H](O)[C@@H](O)[C@@H]1O
[1]
  Potency: inactive
[2]
  Potency: inactive

## C=C(C(=O)O)C1CCC2(C)CCC(O)C(=C)C2C1 (centres undefined)
[1]
  Potency: inactive
[2]
  Potency: inactive

## OC1COC(OCC2OC(OCCc3ccccc3)C(O)C(O)C2O)C(O)C1O (centres undefined)
[1]
  Potency: inactive
[2]
  Potency: inactive

## O=c1cc(-c2ccc(O)cc2)oc2cc(OC3OC(CO)C(O)C(O)C3O)c(C3OC(CO)C(O)C(O)C3O)c(O)c12 (centres undefined)
[1]
  Potency: inactive
[2]
  Potency: inactive

## CC(=O)N1CCN([C@H]2CCN(C(=O)N(C)[C@H](C)c3cc(C(F)(F)F)cc(C(F)(F)F)c3)[C@@H](c3ccc(F)cc3C)C2)CC1
[1]
  Potency: 14.6 µM (active)
[2]
  Potency: 8.2 µM (active)

## CC1=CCC(C(C)(C)O[C@@H]2O[C@H](CO[C@@H]3O[C@@H](C)[C@H](O)[C@@H](O)[C@H]3O)[C@@H](O)[C@H](O)[C@H]2O)CC1 (some centres undefined)
[1]
  Potency: inactive
[2]
  Potency: inactive

## C[C@@H]1O[C@@H](OC[C@H]2O[C@@H](OCc3ccccc3)[C@H](O)[C@@H](O)[C@@H]2O)[C@H](O)[C@H](O)[C@H]1O
[1]
  Potency: inactive
[2]
  Potency: inactive

## CC(C)(C)S(=O)(=O)c1ccc2nccc(Nc3n[nH]c4ccc(F)cc34)c2c1
[1]
  Potency: 7.42 µM (active)
[2]
  Potency: 9.34 µM (active)

## CC1CCCC[C@H]2C(=O)C=C[C@H](O)[C@@H]2CC(=O)O1 (some centres undefined)
[1]
  Potency: 0.731 µM (active)
[2]
  Potency: 0.731 µM (active)

## CSc1nc(N)cc(Oc2ccc(-c3nc(Nc4cccc(C(F)(F)F)c4)n[nH]3)cc2)n1
[1]
  Potency: 1.16 µM (active)
[2]
  Potency: 1.03 µM (active)

## COc1cc([C@H]2c3cc(O)c(OC)cc3C[C@@H](CO[C@@H]3O[C@H](CO)[C@@H](O)[C@H](O)[C@H]3O)[C@@H]2CO)ccc1O
[1]
  Potency: inactive
[2]
  Potency: inactive

## COc1cc(O)cc(O[C@@H]2O[C@H](CO)[C@@H](O[C@@H]3OC[C@](O)(CO)[C@H]3O)[C@H](O)[C@H]2O)c1OC
[1]
  Potency: inactive
[2]
  Potency: inactive

## Cc1occc(=O)c1O[C@@H]1O[C@H](CO)[C@@H](O)[C@H](O)[C@H]1O
[1]
  Potency: inactive
[2]
  Potency: inactive

## CC[C@H]1OC(=O)[C@H](C)[C@@H](O[C@H]2C[C@@](C)(OC)[C@@H](O)[C@H](C)O2)[C@H](C)[C@@H](O[C@@H]2O[C@H](C)C[C@H](N(C)C)[C@H]2O)[C@](C)(O)C[C@@H](C)/C(=N/OCOCCOC)[C@H](C)[C@@H](O)[C@]1(C)O
[1]
  Potency: inactive
[2]
  Potency: inactive

## CO[C@@H]1CC(OC2CCC3(C)C(CCC45CCC(C6=CC(=O)OC6)C(C)(CCC43)C5=O)C2)O[C@H](C)[C@@H]1O[C@@H]1O[C@H](CO[C@@H]2O[C@H](CO)[C@@H](O)[C@H](O)[C@H]2O)[C@@H](O)[C@H](O)[C@H]1O (some centres undefined)
[1]
  Potency: 0.873 µM (active)
[2]
  Potency: 0.778 µM (active)
